Unmarked numbers belong to inactive results. Inconclusive results are not listed. Entries that show only a call come without a potency. Active and inactive are the calls of the source. Calls follow the shape of the dose curve; as a rule, active = well fitted curve in the direction sought with a large enough effect; inconclusive = small, poorly fitted or top-dose-only effect, or another doubt; inactive = no such curve, though single readings can be large; an effect the other way counts as inactive or inconclusive.
Columns and labels:
[1] = target: Glutathione peroxidase 1 (Homo sapiens) (UniProt P07203); test: Primary qHTS Assay for Inhibitors of Recombinant Selenoprotein Glutathione Peroxidase 1 (GPX1) (AID 1845191); also: nearly all actives have a fitted effect of over 65% in size
Chain of Glutathione peroxidase 1 (Homo sapiens) (P07203 whole entry, looked up): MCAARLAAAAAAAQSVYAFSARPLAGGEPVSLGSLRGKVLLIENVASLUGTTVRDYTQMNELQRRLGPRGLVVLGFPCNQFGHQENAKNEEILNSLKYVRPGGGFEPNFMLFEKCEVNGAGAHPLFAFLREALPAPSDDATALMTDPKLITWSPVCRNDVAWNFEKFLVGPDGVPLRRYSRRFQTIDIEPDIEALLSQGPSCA
Procedure, shortened: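 NADPH consumption tracked by fluorescence at 340/450 nm between t=0 and t=15 min, room temperature. Final mix: 10 nM GPX1, 100 nM glutathione reductase, 1 mM GSH, 0.5 mM NADPH, 0.5 mM cumene hydroperoxide, 0.01% BSA; 30 min compound–enzyme preincubation.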

[2] = target: Phospholipid hydroperoxide glutathione peroxidase GPX4 (Homo sapiens) (UniProt P36969); test: Primary qHTS Assay for Inhibitors of Recombinant Selenoprotein Glutathione Peroxidase 4 (GPX4) (AID 1845192); also: nearly all actives have a fitted effect of over 65% in size
Chain of Phospholipid hydroperoxide glutathione peroxidase GPX4 (Homo sapiens) (P36969 whole entry, looked up): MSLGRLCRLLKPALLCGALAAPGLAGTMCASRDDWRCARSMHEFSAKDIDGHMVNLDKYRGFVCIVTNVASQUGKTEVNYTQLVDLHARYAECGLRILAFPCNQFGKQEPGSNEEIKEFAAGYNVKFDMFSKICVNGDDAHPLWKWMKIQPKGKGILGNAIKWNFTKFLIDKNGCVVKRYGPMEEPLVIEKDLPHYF
Procedure, shortened: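 NADPH consumption followed by fluorescence at 340/450 nm, t=0 and after 15 min at room temperature. Reaction started with cumene hydroperoxide (0.5 mM final) after 30 min compound–GPX4 preincubation; final 200 nM GPX4, 100 nM GR, 1 mM GSH, 0.5 mM NADPH.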

[3] = target: Luciferin 4-monooxygenase (Photinus pyralis) (UniProt P08659); test: Primary firefly luciferase (FLuc) qHTS assay for identification of artifact compounds. (AID 1845220); also: nearly all actives have a fitted effect of over 60% in size; also: potency is read from the fitted curve at half-maximal effect
Procedure, shortened: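 Cell-free, 1536-well qHTS. Buffer pH 7.6 with 0.01% Tween-20 and 0.05% BSA; 10 uM D-luciferin, 10 uM ATP; 10 nM P. pyralis luciferase; luminescence after 5 min.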

[4] = tested on: Nanoluciferase (engineered Oplophorus gracilirostris luciferase); test: Primary Nanoluciferase (NLuc) qHTS assay for identification of artifact compounds. (AID 1845222); also: series mostly up to about 54 µM
Procedure, shortened: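 Compounds are pinned into diluted (1:55) conditioned medium of NLuc-expressing S16 cells and held 15 min at room temperature protected from light. Nano-Glo substrate follows, and luminescence is read 5 min later.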

[5] = Primary fluorescence-based thiol-reactive (MSTI) qHTS assay for identification of artifact compounds. (AID 1845221); also: nearly all actives have a fitted effect of over 65% in size; also: potency is read from the fitted curve at half-maximal effect
Procedure, shortened: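 First, 4 uM MSTI in 2% DMSO/PBS pH 7.4 was dispensed; next, compounds were added; then plates sat 1 h at room temperature without light. Finally, emission at 598 nm was recorded.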

[6] = Primary redox qHTS assay for identification of artifact compounds. (AID 1845223)
Procedure, shortened: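 Redox-cycling detection via DTT (250 uM final) oxidation coupled to Amplex Red (25 uM)/HRP (250 mU/mL) in HBSS. 15 min preincubation plus 30 min after DTT, room temperature. Ex/Em 525/598 nm; 4-parameter Hill fit against DMSO and 10 uM DA3003.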

Row | Compound | Potency [1] | Potency [2] | Potency [3] | Potency [4] | Potency [5] | Potency [6]
1 | CC(=O)OC1C(=O)C2C3OCC4=C3[C@@](C)(CC[C@@H]4O)CC[C@]2(C)[C@H]1C(C)C (stereo partly drawn) | inactive | inactive | inactive | inactive |  | 
2 | COc1cc(CCc2ccc(OCC=C(C)C)cc2)cc(OC)c1OC | inactive | inactive | inactive | inactive |  | 
3 | C/C=C(\C)[C@@H]1C(C)=C[C@@H]2[C@H]([C@@H]1/C=C/C=C/C(=O)O)[C@@H](C)CC[C@@H]2O | inactive | inactive | inactive | inactive |  | 
4 | C#Cc1cccc(Nc2nc3cc(C(=O)O)ccc3c3cncnc23)c1 | inactive | inactive | inactive |  | inactive | inactive
5 | CC(=O)O[C@@H]1CC[C@@]2(C)[C@H](CC[C@@H]3[C@@H]2C[C@H](OC(C)=O)[C@]2(C)[C@@H](C(C)=O)CC[C@@H]32)C1 | inactive | inactive | inactive | inactive |  | 
6 | O=S(=O)(c1ccccc1)N(CC(F)(F)F)c1ccc(C(O)(C(F)(F)F)C(F)(F)F)cc1 | inactive | inactive | inactive | inactive | inactive | inactive
7 | CN(C)CCCn1cc(C2=C(c3c[nH]c4ccccc34)C(=O)NC2=O)c2ccccc21 | inactive | inactive | inactive |  | 423 nM (active) | inactive
8 | O=C(NCCCNC(=O)c1ccc[nH]c1=O)c1cc(-c2ccccc2)on1 | inactive | inactive | inactive |  | inactive | inactive
9 | c1ccc(-c2ccc(CNc3nc(-c4ccccn4)nnc3-c3ccccc3)cc2)cc1 | inactive | inactive | inactive |  | inactive | inactive
10 | C/C(=C\Cc1c(O)c(Cl)c(C)c(C=O)c1O)CC/C=C(\C)[C@H]1CC(=O)C(C)(C)O1 | inactive | inactive | inactive | inactive |  | 
11 | O=S(=O)(Nc1cc(Cl)c(Oc2cnc3ccccc3c2)c(Cl)c1)c1ccc(Cl)cc1Cl | inactive | inactive | inactive |  | inactive | inactive
12 | COc1ccc(-n2c(SCCCN3C(=O)c4cccc5cccc(c45)C3=O)nnc2-c2ccncc2)cc1 | inactive | inactive | inactive | inactive | inactive | inactive
13 | COc1nc2ccc(Br)cc2cc1[C@@H](c1ccccc1)[C@@](O)(CCN(C)C)c1cccc2ccccc12 | inactive | inactive | inactive |  | inactive | inactive
14 | Cc1cnc(-c2ccccc2C(C)C)nc1NCc1ccc(-n2ccnn2)cc1 | inactive | inactive | inactive |  | inactive | inactive
15 | COc1cc(N2CCC(N3CCN(C)CC3)CC2)ccc1Nc1ncc(Cl)c(Nc2ccccc2P(C)(C)=O)n1 | inactive | inactive | inactive | inactive |  | 
16 | Cc1cc(CS(=O)(=O)c2ccccc2)cc(OCc2ccc(CN3CCCC3CO)cc2)c1 (stereo not drawn) | inactive | inactive | inactive |  | inactive | inactive
17 | C[C@H](Nc1ncnc2nc[nH]c12)c1cc2cccc(Cl)c2c(=O)n1-c1ccccc1 | inactive | inactive | inactive |  | inactive | inactive
18 | CN1CCN(c2ccc(Nc3cc(-c4cccc(-n5ccc6cc(C7CC7)cc(F)c6c5=O)c4CO)cn(C)c3=O)nc2)CC1 | inactive | inactive | inactive | inactive |  | 
19 | CC1(C)CCCC2(C)C1C(OC(=O)/C=C/C=C/C=O)C=C1COC(=O)C12O (stereo not drawn) | inactive | inactive | inactive |  | inactive | inactive
20 | C=CC(C)(O)CC/C=C(/C)COC(=O)C(C)C1CCC(C)(C=C)O1 (stereo not drawn) | inactive | inactive | inactive |  | inactive | inactive
21 | Cc1ccc(-c2cn3c4c(sc3n2)CCCC4)cc1 | inactive | inactive | 190 nM (active) | inactive | inactive | inactive
22 | NCCOc1cc(C(=O)Nc2cc(OCCN)c3ccccc3n2)nc(C(=O)Nc2cc(OCCN)c3ccccc3n2)c1 | inactive | inactive | inactive | inactive |  | 
23 | CC(=O)OC1CC(O)(C(C)C)C2C(OC(=O)c3ccc(O)cc3)C=C(C)C(=O)CC12C (stereo not drawn) | inactive | inactive | inactive | inactive | inactive | inactive
24 | CC(=O)OC[C@]12[C@H](OC(C)=O)C(=O)[C@@H]3[C@@H](O)[C@@]14O[C@@]3(C)COC(=O)c1cccnc1[C@@H](C)[C@H](C)C(=O)O[C@@H]([C@H](O)[C@@H]2OC(C)=O)[C@]4(C)O | inactive | inactive | inactive | inactive |  | 
25 | C[C@@H]1C[C@H](C)CN(CCC(=O)Nc2ccc(Br)cc2)C1 | inactive | inactive | inactive |  | inactive | inactive
26 | CC(C)(Cc1nc(-c2ccc(O)cn2)no1)C(=O)NC1=C(C(=O)O)CCCC1 | inactive | inactive | inactive |  | inactive | inactive
27 | CC(=O)O[C@@H]1C2=C(O)C(=O)[C@](C)(OC(C)=O)C(=O)C2=CO[C@@]12O[C@@H](C)CC[C@H]2OC(C)=O | inactive | inactive | inactive | inactive |  | 
28 | Cc1ccc(NC(=O)C(C)C)cc1C1CCN(Cc2ccc(Oc3ccc(F)c(F)c3)cc2)CC1 | inactive | inactive | inactive | inactive |  | 

From PubChem BioAssay (NCATS)
